A selection: hits, their analogues and other compounds. The true share with any hit is near 6.6%.
MCF10A rereplic: inducers of DNA re-replication in MCF 10A breast cells | MCF 10A DNA re-replication, Hoechst nuclear intensity, 48 h | Potency, µM (doses to about 46.1 µM), actives largely listed as activators | 350,000 tested, 2.9% active | AID 624296; further: nearly all actives have a fitted effect of over 50% in size
KB-V1 MDR tox: kills drug-selected multidrug resistant KB-V1 cells. Potency, µM (top dose mostly 46.1 µM), hits mostly cytotoxic. 400,000 tested, 3.4% active. AID 1347076. KB-V1 MDR cells viability, CellTiter-Glo, 72 h; further: nearly all actives have a fitted effect of over 60% in size
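Drug-selected KB-V1 cells, grown in DMEM lacking phenol red with 10% FBS, receive compound titrations; after three days at 37 degrees C, surviving cell ATP is quantified by CellTiter-Glo luminescence and responses normalized and curve-fitted.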
TSG101-PTAP inh: blocks PTAP/TSG101 interaction to inhibit HIV-1 budding. Q99816. Potency, µM (top dose mostly 115 µM), most hits filed as inhibitors. AID 493005. Fluorescence polarization, FITC-PTAP peptide / Tsg101 binding. 340,000 tested, under 10 active; active means well fitted inhibition curve with a large enough effect in the main read-out, with a control signal flat, not every such curve was filed as active; inconclusive means small, poorly fitted or top-dose-only effect, or effect the other way, or a change in a side signal; inactive means no such curve, though single readings can be large or run the other way
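Steps: Tsg101 binding domain dispensed (10 uM final), compounds pinned in DMSO, FITC-labeled PTAP-motif peptide added (50 nM final); after 20 min binding at room temperature, polarization measured.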
KB-3-1 tox: KB-3-1 parental cell cytotoxicity | KB-3-1 viability, CellTiter-Glo ATP luminescence, 72 h | Potency, µM (doses to about 46.1 µM), usual class: cytotoxic | 400,000 tested, 1.4% active; further: nearly all actives have a fitted effect of over 60% in size
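Parental KB-3-1 adenocarcinoma cells in phenol-red-free DMEM with 10% FBS were pin-treated with compounds at several concentrations, incubated 72 h at 37 °C, and viability read by CellTiter-Glo luminescence; concentration-effect curves were fitted after normalization.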
SW480 rereplic: induces DNA re-replication in SW480 colon adenocarcinoma cells; SW480 DNA re-replication, Hoechst DNA content imaging, 48 h; Potency, µM (titrated, usually from 46.1 µM), most hits filed as activators; 340,000 tested, 1.8% active; AID 624297; further: nearly all actives have a fitted effect of over 55% in size
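Image-based DNA-content assay: after two days of treatment, nuclei were labelled with the DNA dye Hoechst and imaged, and hits were compounds raising the count of nuclei showing high fluorescence intensity.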
RGS4 inhibitor: blocks human RGS4-accelerated GTP hydrolysis | P49798 | Transcreener GDP fluorescence polarization, RGS4-accelerated GTP hydrolysis | Potency, µM (highest dose often 114 µM), usual class: inhibitors | 390,000 tested, 0.039% active | AID 504845; further: nearly all actives have a fitted effect of over 75% in size
Target sequence (P49798 whole entry, looked up): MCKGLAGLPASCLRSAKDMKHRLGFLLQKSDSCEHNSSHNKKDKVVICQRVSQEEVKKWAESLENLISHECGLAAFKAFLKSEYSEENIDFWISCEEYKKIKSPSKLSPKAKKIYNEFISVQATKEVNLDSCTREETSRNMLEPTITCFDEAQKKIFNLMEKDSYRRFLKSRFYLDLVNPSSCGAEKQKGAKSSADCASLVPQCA
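MLSMR compounds (23 nl, pin-transferred) preincubated 10 min at room temperature with a 500nM (2x) first reagent, then RGS4 at 900nM (2x) plus Transcreener GDP mix added; fluorescence polarization (620/688 nm) read before and after 90 min at 30 °C.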
Each line names hits and unclear results; the compound was inactive in the other large screens. Unless noted, the call rests on the fitted dose curve; in most records, active means well fitted curve in the direction sought with a large enough effect; inconclusive means small, poorly fitted or top-dose-only effect, or another doubt; inactive means no such curve, though single readings can be large; an effect the other way counts as inactive or inconclusive.

CC1CC2CC(=O)CCC2(C)C2CCC3(C)C(O)CCC3C12 (configuration not stated)	KB-V1 MDR tox 5.8µM, KB-3-1 tox inconclusive (no result: MCF10A rereplic, TSG101-PTAP inh, SW480 rereplic, RGS4 inhibitor)
C[C@@H](Cc1ccc(O)cc1)NC[C@@H](O)c1cc(O)cc(O)c1	none (no result: KB-V1 MDR tox, TSG101-PTAP inh, KB-3-1 tox, RGS4 inhibitor)
C[C@H](CCC(=O)O)[C@H]1CC[C@@H]2[C@@H]3[C@@H](O)C[C@H]4C[C@@H](O)CC[C@@]4(C)[C@H]3CC[C@@]21C	none (no result: KB-V1 MDR tox, TSG101-PTAP inh, KB-3-1 tox, RGS4 inhibitor)
COc1ccc([N+](=O)[O-])cc1NC(=O)COC(=O)c1ccccc1C(=O)c1ccccc1	RGS4 inhibitor inconclusive
C[C@]12CCC3C(C[C@@H](O)[C@H]4C[C@@H](O)CC[C@]34C)C1CC[C@@H]2O (some centres not stated)	none

From PubChem
